# DAX1 inh-1: DAX1 (NR0B1) inhibitors on StAR promoter, primary screen, cell-based, luminescence, SF-1 (NR5A1), full-length DAX-1; HEK293T StAR-luciferase reporter, SF-1/DAX-1 repression relief; inhibition, % at 6.8 µM; hit rate 1.1% among 370,000; AID 652010, 2013;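 active = inhibition above the mean over all tested compounds plus 3 SD, cut at about 3.6% in these data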;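 also: 0% = DAX-1 cells with DMSO and 100% = cells lacking DAX-1 with DMSO; higher inhibition means more luminescence from relief of DAX-1 repression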
# ssDAF12 agonist: S. stercoralis DAF-12 nuclear receptor activators, primary screen, cell-based, luminescence, HEK293, GRIP1 co-expression, lit1-tk-luc | hit rate 1% among 370,000 | activation, % at 6.8 µM | Nuclear hormone receptor DAF-12 (Strongyloides stercoralis) | AID 652126, 2013 | HEK293 ssDAF-12/GRIP1 lit1-tk-luc reporter; % of 3 µM dafachronic acid response;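 active = activation above the mean over all tested compounds plus 3 SD, cut at about 0.9% in these data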;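 also: 0% = DMSO-only wells and 100% = 3 µM delta7-dafachronic acid wells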
# hgDAF-12 ag: H. glycines DAF-12 receptor agonists, primary screen, cell-based, luminescence, HEK293, GAL4 fusion, UAS-luciferase; HEK293 GAL4-hgDAF12 UAS-luciferase reporter, agonist luminescence; normalized to butyrate control; activation, % at 6.8 µM; hit rate 1.8% among 370,000;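 active = activation above a cutoff set at the mean of all screened compounds plus 3 SD, cut at about 10% in these data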;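 also: 0% = DMSO wells and 100% = sodium butyrate wells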
# AHR activator: AHR activators, primary screen, cell-based, luminescence, luciferase reporter, human | Aryl hydrocarbon receptor (Homo sapiens), P35869 | AHR-responsive luciferase reporter cells | activation, % at 5 µM | hit rate 2.5% among 320,000 | AID 2796, 2010; in the data active = activation above about 47%;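 also: 0% = vehicle wells and 100% = reference agonist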
# Target sequence (P35869 whole entry, looked up): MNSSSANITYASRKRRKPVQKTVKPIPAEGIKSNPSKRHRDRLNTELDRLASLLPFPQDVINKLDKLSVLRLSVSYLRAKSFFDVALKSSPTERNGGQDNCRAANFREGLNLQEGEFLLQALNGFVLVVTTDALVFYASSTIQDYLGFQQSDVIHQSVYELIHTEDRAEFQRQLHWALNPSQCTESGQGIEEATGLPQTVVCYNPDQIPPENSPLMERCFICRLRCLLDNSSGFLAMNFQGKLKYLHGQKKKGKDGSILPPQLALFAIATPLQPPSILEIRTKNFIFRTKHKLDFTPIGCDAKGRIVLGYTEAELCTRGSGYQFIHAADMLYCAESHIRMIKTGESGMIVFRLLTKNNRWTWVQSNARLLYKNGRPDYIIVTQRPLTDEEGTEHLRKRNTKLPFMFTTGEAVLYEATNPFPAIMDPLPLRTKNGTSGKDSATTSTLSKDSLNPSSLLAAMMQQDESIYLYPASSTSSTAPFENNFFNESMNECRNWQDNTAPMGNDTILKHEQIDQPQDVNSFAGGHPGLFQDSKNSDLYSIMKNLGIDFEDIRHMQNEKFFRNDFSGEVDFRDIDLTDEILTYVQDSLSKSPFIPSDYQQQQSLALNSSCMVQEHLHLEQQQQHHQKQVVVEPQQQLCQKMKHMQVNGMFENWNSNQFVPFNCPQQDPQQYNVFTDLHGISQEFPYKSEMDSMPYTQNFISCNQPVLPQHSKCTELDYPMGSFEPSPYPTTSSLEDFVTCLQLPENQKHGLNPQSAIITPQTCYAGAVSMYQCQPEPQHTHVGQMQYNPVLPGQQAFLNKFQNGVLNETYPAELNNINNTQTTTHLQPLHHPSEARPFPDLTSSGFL
# DAX1 inh-2: DAX1 (NR0B1) inhibitors, primary screen, cell-based, HEK293, Gal4-DAX1, luciferase luminescence; Nuclear receptor subfamily 0 group B member 1 (Homo sapiens), P51843; HEK293 Gal4-DAX1 luciferase reporter; inhibition, % at 6.75 µM; hit rate 0.99% among 340,000; AID 504766, 2011;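 active = inhibition above the mean over all tested compounds plus 3 SD, cut at about 4.2% in these data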;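 also: 0% = DAX1-transfected cells with DMSO and 100% = empty-vector control cells with DMSO; inhibition shows as a rise in luminescence from relieved DAX1 repression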
# hcDAF12 agonist: H. contortus DAF-12 nuclear receptor activators, primary screen, cell-based, luminescence, HEK293, lit1-tk-luc reporter; hit rate 1.4% among 370,000; activation, % at 6.8 µM; HEK293 hcDAF-12 lit1-tk-luc reporter; 0% DMSO, 100% Δ7-dafachronic acid; AID 652067, 2013;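 active = activation above the mean of all tested compounds plus 3 SD, cut at about 5.5% in these data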;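 also: 100% = response to 3 µM Δ7-dafachronic acid high control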
# * = called active by the depositor; · = not tested or not shown. The list is not random: actives were taken first. Their share in the collection is about 5.7%.
SMILES,DAX1 inh-1,ssDAF12 agonist,hgDAF-12 ag,AHR activator,DAX1 inh-2,hcDAF12 agonist
Cc1ccc(OCC(=O)N2CCc3ccccc32)c([N+](=O)[O-])n1,2,-2,11*,9,0,0
O=C(Nc1ccccn1)c1ccc(S(=O)(=O)N2CCCCCC2)cc1,4.3*,0,8,3,1,0
O=C(COc1ncnc2ccc(Br)cc12)Nc1ccc(N2CCOCC2)cc1,-2,0,4,21,0,-1
Clc1ccc(N2COC3c4cccc5cccc(c45)C32)cc1 (configuration not stated),1,-1,-1,60*,0,3
Cc1nc2sc3c(c2c(=O)o1)CCCC3,0,1.0*,-1,12,0,5
COc1ccc(C(=O)Oc2cccc(Nc3ncnc4ccccc34)c2)cc1OC,-1,-2,-4,-2,-3,-2
CC1CCN(C(=O)c2cc(-c3ccc4c(c3)OCO4)on2)CC1,2,0,12*,-4,1,4
Nc1ncnc2[nH]c(=S)[nH]c12,0,-1,-1,·,2,-1
CN1CCN(/N=C/c2c3ccccc3c(Cl)c3ccccc23)CC1,0,-2,0,57*,-1,-1
O=C(Nc1cccc(Cl)c1)Nc1ccc(Cl)cn1,1,-1,0,8,0,-1
CCOC(=O)Cn1cnc2c(nnn2-c2ccccc2)c1=O,·,·,·,9,1,·
COc1cc(C)c(S(=O)(=O)N2CCN(C)CC2)cc1C,0,-1,1,4,-1,-1
CCN(CC)S(=O)(=O)c1ccc2c(c1)nc(-c1ccccn1)n2C,1,0,7,15,0,6.2*
O=C(CCNc1ccc(F)cc1)c1ccco1,0,-1,3,-4,0,4
O=C(CN(Cc1ccco1)C(=O)c1cc(=O)[nH]c2ccccc12)Nc1ccccc1C(F)(F)F,0,-1,-2,1,6.3*,0
NC(=S)N=Nc1c(O)[nH]c2cc(F)c(F)cc12,0,-1,2,-2,-1,-2
Cc1c(Cl)cccc1Nc1nc(NCCO)c2ccccc2n1,-1,-2,-1,57*,2,-1
CCOC(=O)C1CCN(C(=O)C(C)Sc2ccc(Cl)cc2)CC1 (configuration not stated),0,-1,3,3,4.7*,-1
Cc1ccc(C2c3[nH]c4ccccc4c3C[C@H]3C(=O)N(c4ccccc4C(=O)NCCN4CCOCC4)C(=O)N23)cc1 (some centres not stated),0,-1,0,7,1,5
COc1cc2c(cc1OC)C1CCc3cc4c(cc3C1N=C2)OCO4 (configuration not stated),2,0,11*,·,1,2
Cc1ccc(NC(=O)CSc2ncccn2)cc1F,-1,-2,2,2,5.7*,-1
COCCCn1[nH]c2c3c(ccc2c1=O)C(=O)c1ccccc1C3=O,0,-1,1,52*,2,-1
Cn1ncc([N+](=O)[O-])c1C(=O)Nc1ccc(Cl)cc1,-1,-1,0,72*,0,-2
CCN1CCSc2ccc(C(=O)Nc3ccc(NC(C)=O)cc3)cc21,0,-2,-1,11,-2,-2
c1ccc2c(c1)Cc1cc(CN3CCOCC3)ccc1-2,3,0,13*,5,2,3
CCCCCC(NC(=O)C1CCN(C(=O)[C@@H](NS(=O)(=O)c2ccc(C)cc2)C(C)C)CC1)C(=O)O (some centres not stated),0,-1,1,-1,4,-1

# High-throughput results as filed in PubChem BioAssay.
